Sampled rows, rich in hits. Any-hit rate of the full collection: about 4.4%.
PfHsp90 yeast 2 – inhibits growth of yeast expressing Plasmodium falciparum Hsp90 | S. cerevisiae expressing PfHsp90, BacTiter-Glo ATP, 48 h; yeast lacking PDR1 and PDR3 efflux regulators | inhibition, % at 9.4 µM | 0.32% of 310,000 active;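 active = every replicate shows inhibition above about 80%, whatever the replicate mean, limit read from the data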
SKKanGAS inh – inhibitors of SKKanGAS S. pyogenes growth in kanamycin (SK-promoter or general growth effect) | BacTiter-Glo, 6 h | inhibition, % at 7.5 µM | 1.3% of 300,000 active | AID 1662;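 active = mean replicate score, as percent of positive control median, at least 50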;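 note: strain carries kanamycin resistance gene driven by streptokinase promoter and grows in 40 µg/ml kanamycin; loss of luminescence reflects streptokinase promoter inhibition or plain growth inhibition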
tim10-1 inh – inhibits growth of tim10-1 mutant yeast; S. cerevisiae tim10-1 ts strain growth, BacTiter-Glo, 24 h; inhibition, % at 20 µM; 2.2% of 330,000 active; AID 463190;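 active = inhibition of at least 40%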;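 note: mutant grown at 25 °C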
TIM10 inh – growth inhibitors of TIM10 yeast strain | S. cerevisiae TIM10 strain growth, BacTiter-Glo luminescence, 24 h | inhibition, % at 10 µM | AID 463195 | 1.4% of 330,000 active;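 active = inhibition of 40% or more at the single tested concentration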;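 note: wild-type TIM10 isogenic control strain grown at permissive 25 °C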
tim23-1 inh – tim23-1 yeast growth inhibition. S. cerevisiae tim23-1 growth, BacTiter-Glo luminescence, 24 h. inhibition, % at 20 µM. 1.3% of 330,000 active. AID 463212;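 active = growth inhibition of the mutant yeast at or above 50%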;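 note: temperature-sensitive mutant grown at 25 °C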
tim10-1 conf – tim10-1 yeast growth inhibition, confirmed; inhibition, % at 20 µM; 56% of 7,400 active; AID 463213; shares compounds with tim10-1 inh; S. cerevisiae tim10-1 ts strain growth, BacTiter-Glo, 24 h;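 active = inhibition of yeast growth at or above a set limit in either of two repeat tests at 20 µM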;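 note: tim10-1 mutant grown at permissive 25 °C to find synthetic lethal compounds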
tim10 confirm – TIM10 yeast growth inhibition, confirmed. shares compounds with TIM10 inh. inhibition, % at 10 µM. 63% of 4,600 active. S. cerevisiae tim10 strain growth, BacTiter-Glo luminescence, 24 h;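 active = inhibition of yeast growth at or above a set limit in either of two replicates at 10 µM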; note: this counterscreen used the strain with wild-type TIM10
tim23-1 conf – confirmation of tim23-1 mutant yeast growth inhibitors | 83% of 4,400 active | inhibition, % at 20 µM | S. cerevisiae tim23-1 growth, BacTiter-Glo luminescence, 24 h | AID 463218 | shares compounds with tim23-1 inh;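 active = inhibition above about 39% in either of two replicate wells at 20 µM, limit read from the data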;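 note: temperature-sensitive tim23-1 mutant grown at 25 °C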
Large screens that a line does not name were inactive (follow-up assays come after a bar, where shown).

COC1=C(C)C(O)=C(C(=O)/C=C/c2ccccc2)C(=O)C1(C)C	tim10-1 inh 44, tim23-1 inh 57 | tim10-1 conf inactive | tim23-1 conf 48
C=C(C)Cn1c(=O)c2c(nc3n2CCCN3CCc2ccccc2)n(C)c1=O	none
FC(F)(F)c1nnc2ccc(N3CCCCCC3)nn12	tim10-1 inh 40.8, tim23-1 inh 50.1 (no result: SKKanGAS inh) | tim10-1 conf inactive | tim23-1 conf inactive
NNC(=O)COc1ccc(-c2nccc(-c3ccc(F)cc3)n2)cc1	tim10-1 inh 49.2, tim23-1 inh 54.5 | tim10-1 conf inactive | tim23-1 conf 40.7
Cn1c(-c2ccccc2)cc(=O)n1-c1ccccc1	none (no result: SKKanGAS inh, tim10-1 inh, TIM10 inh, tim23-1 inh)
Oc1ccc2ccccc2c1CNc1ccc(Br)cn1	tim10-1 inh 46, tim23-1 inh 61 | tim10-1 conf 63 | tim23-1 conf 68
Fc1ccccc1/C=N/n1c(C2CCCCC2)n[nH]c1=S	tim10-1 inh 43.4, TIM10 inh 47.8, tim23-1 inh 65.1 | tim10-1 conf 35.4 | tim10 confirm 51.5 | tim23-1 conf 61.2
C=CCc1cccc(/C=N/NC(=O)CNc2ccccc2)c1O	none
COc1ccc2c(c1)CC/C(=C/c1ccccn1)C2=O	tim10-1 inh 55, TIM10 inh 56, tim23-1 inh 58 | tim10-1 conf 54 | tim10 confirm 60 | tim23-1 conf 52
COc1cc(/C=N/NC(=S)NCC2CCCO2)cc(OC)c1OC (stereo not drawn)	none
COc1cc(/C=C/C(=O)c2ccc(O)cc2)ccc1OCC#N	none
O=c1c(O)c(-c2ccccc2)oc2ccccc12	none (no result: SKKanGAS inh, tim10-1 inh, TIM10 inh, tim23-1 inh)
O=C(NC(=S)N1CCN(Cc2ccc3c(c2)OCO3)CC1)c1cccc(Br)c1	SKKanGAS inh inconclusive, tim10-1 inh 51, TIM10 inh 56, tim23-1 inh 54 | tim10-1 conf 35 | tim10 confirm inactive | tim23-1 conf 47
N/C(=N\OC(=O)c1ccccc1Cl)c1ccc(Cl)cc1	tim10-1 inh 53, TIM10 inh 79, tim23-1 inh 81 (no result: PfHsp90 yeast 2) | tim10-1 conf 37 | tim10 confirm 82 | tim23-1 conf 72
Cc1cc(N/N=C/c2ccc(Cl)cc2)nc(NCc2ccccc2)n1	tim10-1 inh 48, tim23-1 inh 75 | tim10-1 conf 41 | tim23-1 conf inactive
O=[N+]([O-])/C=C/c1cn(Cc2ccc(Cl)cc2)c2ccccc12	PfHsp90 yeast 2 inconclusive, tim10-1 inh 65, TIM10 inh 64, tim23-1 inh 73 | tim10-1 conf 58 | tim10 confirm 30 | tim23-1 conf 75
Cc1nn(-c2ccccc2)c(C)c1/C=N/Nc1nc2ccccc2[nH]1	SKKanGAS inh 60.0, tim10-1 inh 45.3, TIM10 inh 48.2, tim23-1 inh 51.8 | tim10-1 conf inactive | tim10 confirm inactive | tim23-1 conf 41.2
Cc1ccc(C(=O)NCc2cccnc2)cc1S(=O)(=O)Nc1ccccc1	none
COc1ccccc1/C=C1\Oc2cc(OC(=O)N3CCOCC3)ccc2C1=O	none
CCc1ccc(-c2cc(C(=O)Nn3cnnc3)c3ccccc3n2)cc1	tim10-1 inh 54.1, tim23-1 inh 52.7 | tim10-1 conf 35.6 | tim23-1 conf 39.5
CC(=O)N(Cc1ccccc1)C(CC(=O)NCc1ccccc1)C(=O)O (stereo not drawn)	none (no result: SKKanGAS inh, tim10-1 inh, TIM10 inh, tim23-1 inh)
COc1cnc(-c2ccccc2)nc1Oc1cccc(C)c1	none
CCCn1c2c(c(O)c(C(=O)Nc3nc(C)cs3)c1=O)CCCC2	none (no result: PfHsp90 yeast 2, tim10-1 inh, TIM10 inh, tim23-1 inh)
Cc1cc(=O)n(C(C)Cc2ccccc2)n1C(C)Cc1ccccc1 (stereo not drawn)	none (no result: SKKanGAS inh, tim10-1 inh, TIM10 inh, tim23-1 inh)
CC1(C)CC(=O)C2=C(C1)NC1=C(C(=O)c3ccccc31)C2c1ccc(Cl)cc1 (stereo not drawn)	tim10-1 inh 49.6, TIM10 inh 40.1, tim23-1 inh 52.4 | tim10-1 conf 36.2 | tim10 confirm inactive | tim23-1 conf 46.2
c1ccc(Nc2nc(NCc3ccco3)c3ccccc3n2)cc1	none
CNC(=O)c1c(NC(=O)c2ccco2)sc2c1CCCC2	SKKanGAS inh inconclusive, tim10-1 inh 58, tim23-1 inh 58 | tim10-1 conf 39 | tim23-1 conf 48
C=CCn1c(SCC(=O)NCC2CCCO2)nc2c([nH]c3ccccc32)c1=O (stereo not drawn)	none
Cc1cc(C)n(C(C[N+](=O)[O-])c2ccc(Cl)cc2)n1 (stereo not drawn)	tim10-1 inh 41.8, TIM10 inh 76.8, tim23-1 inh 75.7 | tim10-1 conf 54.0 | tim10 confirm 67.5 | tim23-1 conf inactive
CCNc1sc(C(=O)c2cccs2)c(N)c1-c1nc2ccccc2s1	tim10-1 inh 53, TIM10 inh 45, tim23-1 inh 72 | tim10-1 conf inactive | tim10 confirm 36 | tim23-1 conf inactive
CC(C)(C)c1nn(-c2ccccc2)c2[nH]c(=O)c(CNCc3ccco3)cc12	none
COc1cccc(C2NC(=O)c3ccccc3O2)c1OC (stereo not drawn)	none (no result: PfHsp90 yeast 2)
O=C1C2C(c3ccccc3)C=CC(c3ccccc3)C2C(=O)N1c1ccncc1 (stereo not drawn)	tim10-1 inh 41, tim23-1 inh 53 | tim10-1 conf 36 | tim23-1 conf 49
COc1cc(-c2nc3ccccc3s2)ccc1O	tim10-1 inh 50, TIM10 inh 49, tim23-1 inh 52 | tim10-1 conf 53 | tim10 confirm 48 | tim23-1 conf 55
O=Cc1coc2ccc3ccccc3c2c1=O	tim10-1 inh 50.5, tim23-1 inh 76.5 | tim10-1 conf inactive | tim23-1 conf 74.3
CCOc1ccccc1C(=O)N/N=C/c1coc2ccc(Cl)cc2c1=O	tim10-1 inh 67.1, TIM10 inh 70.7, tim23-1 inh 68.3 (no result: SKKanGAS inh) | tim10-1 conf 53.8 | tim10 confirm inactive | tim23-1 conf 68.9
CCc1ccc(/C(C)=N/Nc2cc(Cl)nc(C)n2)cc1	none
CC(=O)c1ccc(N2CCN(C(=O)c3cccs3)C(C)C2)c(F)c1 (stereo not drawn)	none
CN1C(=O)/C(=C\C(=O)c2cccs2)c2ccccc21	tim10-1 inh 47, TIM10 inh 85, tim23-1 inh 84 | tim10-1 conf 70 | tim10 confirm 81 | tim23-1 conf inactive
CCOC(=O)c1c(C)sc2c1N(C(=O)CCl)c1cc(Cl)ccc1S2	tim10-1 inh 42.8, tim23-1 inh 61.4 (no result: PfHsp90 yeast 2) | tim10-1 conf 42.6 | tim23-1 conf 50.5
CN1CCN(S(=O)(=O)c2ccc(N(C)Cc3c(F)cccc3Cl)nc2)CC1	none (no result: SKKanGAS inh)
O=C(COC(=O)CNS(=O)(=O)/C=C/c1ccccc1)Nc1cccc2ccccc12	none
CN(C)c1ccc(C=C2SC(=S)NC2=O)cc1	none (no result: SKKanGAS inh, tim10-1 inh, TIM10 inh, tim23-1 inh)
